Data: ChEMBL document CHEMBL3988442, “University of Dundee, Small-Polar-MMV Screening Library” (2021)
Screen size: about 48,000 compounds; about 13,000 (27%) showed an effect of 50% or more. The list shows a part of the results.

test system: Wolbachia pipientis; experiment: Anti-Wolbachia Cell-Based Screen; assay type: functional; design: scale not given: in the data most compounds retested in dose-response had high values; settings: 5 µM

SMILES | Percent Effect [%]
Cn1nnc2c1CCN(Cc1ccncc1)C2COCc1ccccc1.O=C(O)C(F)(F)F.O=C(O)C(F)(F)F (stereo unspecified) | 7.235
OCc1c(Cl)ncn1-c1ccc(F)cc1 | 124.8
Cc1cnccc1N1CCCN(C(=O)CCn2ccnc2C)CC1 | -14.43
COCC1c2nnn(C)c2CCN1C(=O)COc1ccccc1OC (stereo unspecified) | 111.7
Cc1noc(C2CCCCN2C(=O)NCc2ccco2)n1 (stereo unspecified) | 91.67
COCCNC(=O)[C@H]1C[C@@H]2CCN(c3ccncn3)C[C@H]2O1.O=C(O)C(F)(F)F | 90.71
COc1ccc(OC)c2c(C)cc(N(C)CCCO)nc12 | 19.89
Cn1cc(CN2CCCN(C(=O)c3cc(Cl)cn3C)CC2)cn1 | -17.2
CC(C)Cc1nc(CCn2ccc(=O)[nH]c2=O)n(-c2ccccn2)n1 | 0.8317
Fc1ccccc1CN1CCC(c2noc(-c3ccccn3)n2)CC1 | 178
Cc1noc(OCCOc2cccc(C#N)c2)n1 | 0.996
CCN1CCC2(CC1)CC(NC(=O)c1ccnnc1)c1ccccc12.O=C(O)C(F)(F)F (stereo unspecified) | -6.669
CNC(=O)c1nc(CN2CCOC(C(F)(F)F)C2)no1 (stereo unspecified) | -14.11
O=C(NC1CC1)C1(Cc2cc(-c3ccc(F)cc3F)no2)CCOCC1 | 116.7
Cn1cc(CNC2CCOCC2)c(-c2cc3ccccc3o2)n1 | 2.257
Cc1noc(C)c1C(=O)N1CCCC(c2nccn2Cc2cscn2)C1 (stereo unspecified) | -18.15
Cc1nc(O)c2nnn(C[C@H]3CCCN3C(=O)c3ccccc3F)c2n1 | 81.62
Cc1ncc(CNC2CC(=O)N(CCc3cccc(Cl)c3)C2)n1C (stereo unspecified) | 82.2
Cc1cc(C)n(CC2CN(CC(=O)NC3(C#N)CCCC3)CCO2)n1 (stereo unspecified) | 97.92
CSCCCN1C(=O)CC[C@H]2CN(Cc3ncc[nH]3)CC[C@H]21 | -3.327
CN(Cc1cc(Br)cn1C)C(=O)c1ccon1 | -0.2013
Cc1nn(C)c(N(C)C)c1CNC(C)COc1ccc(F)cc1F (stereo unspecified) | 105.9
O=C(O)c1ccccc1CN1CCCC(Cc2ccn[nH]2)C1 (stereo unspecified) | 106.4
Cc1nnc2n1CCN(C(=O)COCCOc1ccccc1)C2 | 6.355
CCCC(=O)NC(Cc1ccc(C)cc1)c1ccccn1 (stereo unspecified) | -7.589
CN(CC(=O)N(C)C1CC1)C1CCN(c2ccc(Cl)cc2)CC1 | -1.318

SMILES | Percent Effect [%]
Cc1cccc(COC[C@@]23CCC[C@@H]2CN(C(=O)Cc2ccco2)C3)n1 | 13.36
Cc1ccc(NC(=O)N2C[C@H]3CC[C@@H]2CN(Cc2cscn2)C3)cc1 | 4.002
COc1ncccc1C(=O)N1CC(c2nc(-c3ccco3)no2)C1 | 8.085
CC(=O)N1CCCn2nc(CNS(=O)(=O)c3cc(C)cs3)cc2C1 | -1.939
CC(=O)NCCn1ccc(-c2ccccn2)n1 | 104.5
O=S(=O)(CCc1ccccc1)Nc1cc(Cl)ccn1 | -16.02
Cc1nn(C)cc1NC(=O)CN1CCC(Oc2cnccn2)CC1 | 129.5
CN(C)C(=O)NCc1cc2n(n1)CCN(C[C@H]1[C@@H]3CNC[C@@H]31)C2 | -18.92
COc1cccc(S(=O)(=O)N2C[C@H](OC)[C@]3(CCCO3)C2)c1 | 151.5
CN(Cc1csc2ccccc12)C(=O)NC1CCS(=O)(=O)C1 (stereo unspecified) | -6.965
CC1CCN(S(=O)(=O)NCc2ccccc2Cn2cccn2)CC1 | 110.3
CC(C)C(=O)N1CCCC1c1nc(N(C)C)ncc1-c1ccc(Cl)cc1 (stereo unspecified) | 126.5
O=C(NCCO)c1coc(CN2CCN(c3ccccc3F)CC2)n1 | 7.764
CSc1ncc(C(=O)N2CCC(O)(CN3CCOCC3)C(C)(C)C2)cn1 (stereo unspecified) | -3.216
CC(C)(O)CCc1cccc(C(=O)N2CCC[C@H]2C(N)=O)c1 | 102.3
O=C(CN(Cc1cccs1)C1CCS(=O)(=O)C1)NCCc1cccs1 (stereo unspecified) | 4.084
COCCC(=O)N(Cc1ccccn1)Cc1ccccc1C | 13.85
Cc1n[nH]c(C2CN(C(=O)c3ccn(C)c(=O)c3)CCO2)n1 (stereo unspecified) | 0.6849
Cc1c2ncn(CC(=O)NC(C)C)c(=O)c2nn1C | -0.5924
Cc1nc2c(c(Nc3ccccn3)n1)CN(S(C)(=O)=O)CC2 | 109
CS(=O)(=O)c1cc(Cl)cnc1C1CCN(C(=O)C2CCOCC2)CC1 | 98
O=C(CCNC(=O)NC1CC1)NCc1ccccc1 | 4.625
CC(C)n1nc2c(cc1=O)CN(CC(=O)N(C)c1nccs1)CC2 | -24.74
O=C(c1cccs1)N1CC(Oc2ccccc2Cl)C1 | 11.34
CN(C)C1COC2(CCN(C(=O)c3cccc(Cl)c3)CC2)C1.O=C(O)C(F)(F)F (stereo unspecified) | -2.157
COc1c(C)cnc(CN(C)C(=O)c2ccccc2O)c1C | -2.97

SMILES | Percent Effect [%]
CN(Cc1ccccc1)C(=O)CN1CCCCC1Cn1cncn1 (stereo unspecified) | -0.2947
Cc1ccc(O)c(C(=O)N2CCCC(NC(=O)C(C)C)C2)c1 (stereo unspecified) | 85.08
COc1cnc(N2C[C@@H](CN3CCOCC3)[C@@H](CO)C2)nc1 | -6.772
O=C(c1ccc(=O)[nH]n1)N1CCc2ccccc21 | 6.411
CN1CCCC1c1cc2cccnc2n1Cc1ccc(F)cc1.Cl (stereo unspecified) | 120.9
CC1CCN(CC2CCCN(C(=O)Nc3ccccn3)C2)CC1 (stereo unspecified) | -7.919
Cc1occc1C(=O)NCC(=O)N1CCCC(c2ccccc2)CC1 (stereo unspecified) | 4.823
COCCC(=O)N1CCCC1c1csc(Nc2ccccn2)n1 (stereo unspecified) | 105.2
Cc1ccc(CN2CCC3(CC2)CC3CN(C)Cc2cccnc2)o1.O=C(O)C(F)(F)F.O=C(O)C(F)(F)F.O=C(O)C(F)(F)F (stereo unspecified) | 5.127
Cn1cc(C(=O)N2CCC(c3nccn3Cc3ccncc3)CC2)cn1 | -25.63
CCC(=O)N1CCCC(c2nc(-c3cccnn3)no2)C1 (stereo unspecified) | -10.18
COc1ccc(-c2nc(CNCCn3cccn3)cs2)cc1 | 30.25
Cn1cc(-c2nc3c(cc2C(=O)O)CCN(C(=O)C2CC2)CC3)cn1.O=C(O)C(F)(F)F | -6.455
Cc1cccc(C)c1OCCNC(=O)C[S+]([O-])C1CCCC1 (stereo unspecified) | 0.9364
CCN(CC)C(=O)c1ccn(COc2cc(C)cc(C)c2)n1 | 11.03
CNc1cc2c(nn1)CCN(C(=O)c1ccc3c(c1)OCO3)C2 | 105.8
N#Cc1cccc(CNC(=O)C2=NN(c3ccccc3)C(=O)CN2)c1 | -6.333
CCc1cnc(N2CCC(=O)N(CC3CC3)C(C(C)C)C2)nc1 (stereo unspecified) | -22.71
Cn1c2ncccc2c(=O)n1CC(=O)Nc1ccc(F)c(F)c1 | 107.1
CCOc1ccc(SCCNS(=O)(=O)CC)cc1 | 37.47
CN(Cc1nc(-c2ccccc2)c[nH]1)C(=O)NCC(=O)NC(C)(C)C | -12.98
CN(Cc1cc[nH]n1)C(=O)C1CC(=O)N(Cc2ccncc2)C1 (stereo unspecified) | 23.6
CN(Cc1nc(COc2ccccc2)no1)CC1Cc2ccccc2O1 (stereo unspecified) | -1.217
O=C(C1=CCCC1)N1C[C@H](OCc2cccnc2)[C@H]2OCCC[C@H]21 | -3.807
O=C(c1ccc[nH]1)N1C[C@H](OCc2cccnc2)[C@H]2COC[C@H]21 | -9.205
Cc1nc(CCN)cc(N2CCC(O)(c3ccccc3)C2)n1 (stereo unspecified) | -17.84

SMILES | Percent Effect [%]
CNCC[C@H]1CC(C)(C)Oc2ccc(OC)cc21 | 108.6
CCc1nnc2n1CCN(C(=O)c1cnc3ccccc3n1)C2 | -19.02
CCC(C(=O)NC(C)(C)C)n1cccc(OC)c1=O (stereo unspecified) | -8.788
Cc1cc2c(cc1C)OC1(C=C2)CCN(CC(=O)N2CCOCC2)CC1 | 107.9
CC(C)c1nn(C)c(N(C)C)c1CNCc1ccnn1C | 10.31
CCCN(Cc1cccnc1)C(=O)C1CCS(=O)(=O)CC1 | -18.37
CNC(=O)N1CC[C@@H]2CN(CCc3cccc(OC)c3)S(=O)(=O)[C@@H]2CC1 | -2.748
Cc1ccc(OCC(O)Cn2ncc3cnn(C)c(=O)c32)cc1 (stereo unspecified) | -11.22
CCN(C)S(=O)(=O)N(CC)Cc1ccc2c(c1)OCO2 | 0.6799
Cc1ccsc1C(=O)N1CC(C(=O)N2CCOCC2)C2(CCOCC2)C1 (stereo unspecified) | -2.409
CS(=O)(=O)NCC(=O)NC1(c2ccc(Cl)c(Cl)c2)CC1 | -6.64
CNC(=O)C(C)(C)N1CCC[C@H]1C(=O)NCCN(C)C.Cl | 11.97
Cc1cc(C(=O)N2CCC3(CC2)CC(c2cccnc2)C(=O)N3C)no1.O=C(O)C(F)(F)F (stereo unspecified) | 1.086
FC(F)(F)c1ccc(-c2noc3c2CN(CC2CCCO2)CC3)cc1 (stereo unspecified) | -4.107
CN1CC(=O)N(c2cccc(F)c2)CC12CCN(Cc1nccs1)C2.O=C(O)C(F)(F)F.O=C(O)C(F)(F)F (stereo unspecified) | -3.054
CNc1cccc(C2CCN(C(=O)c3cccnc3)CC2)n1 | 107.8
Cc1ccc(SCC(=O)NS(=O)(=O)c2ccc3c(c2)OCCO3)cc1 | -12.07
Cc1cc(C(F)(F)F)cc(=O)n1CCn1cc(Cl)cn1 | -6.58
CCn1nc(C)c(S(=O)(=O)Nc2ccccc2C(=O)OC)c1C | -6.756
Cc1ccsc1-c1nccn1CCS(=O)(=O)N1CCCC1 | -5.417
COc1cccc(N2CCN(C(=O)C(O)c3cccc(Cl)c3)CC2=O)c1 (stereo unspecified) | -25.1
CCOC(=O)c1cccc(N2CCCC3(CCC(=O)N(C4CC4)C3)C2)n1 (stereo unspecified) | 78.13
CCS(=O)(=O)c1ccc(N2CCC(NC(=O)c3ccccn3)CC2)cc1 | 1.284
